In PubChem BioAssay (NCI):
About 83,000 compounds went through this panel and 20% of them were active in at least one assay; those are over-represented in the sample as a whole.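 Activity criterion: percent growth below 10, measured after cells in 96-well plates were exposed to a single compound concentration for 48 hours.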 Unmarked numbers belong to inactive results. The source made the active and inactive calls.

Key:
Assay in all cases: NCI-60 one-dose screen, 48 h (100 = growth as untreated, 0 = no growth, -100 = all killed)
Settings in all cases: 10 µM unless noted
NCI-H23 lung = tested on: NCI-H23 lung
NCI-H226 lung = tested on: NCI-H226 lung
NCI-H322M lung = tested on: NCI-H322M lung
HOP-62 NSCLC = tested on: HOP-62 NSCLC
NCI-H460 lung = tested on: NCI-H460 lung
HOP-92 NSCLC = tested on: HOP-92 NSCLC
NCI-H522 lung = tested on: NCI-H522 lung
A549/ATCC NSCLC = tested on: A549/ATCC NSCLC
786-0 renal = tested on: 786-0 renal
COLO 205 colon = tested on: COLO 205 colon
DU-145 prostate = tested on: DU-145 prostate
K-562 leukemia = tested on: K-562 leukemia
MALME-3M melanoma = tested on: MALME-3M melanoma
MDA-MB-231 breast = tested on: MDA-MB-231 breast
RXF 393 renal = tested on: RXF 393 renal
SF-268 CNS = tested on: SF-268 CNS
SF-295 CNS = tested on: SF-295 CNS
SF-539 CNS = tested on: SF-539 CNS
UACC-257 melanoma = tested on: UACC-257 melanoma
M14 melanoma = tested on: M14 melanoma

Row | Structure (SMILES) | growth (NCI-H23 lung) | growth (NCI-H226 lung) [%] | growth (NCI-H322M lung) | growth (HOP-62 NSCLC) [%] | growth (NCI-H460 lung) | growth (HOP-92 NSCLC) | growth (NCI-H522 lung) | growth (A549/ATCC NSCLC) [%] | growth (786-0 renal) [%] | growth (COLO 205 colon) | growth (DU-145 prostate) | growth (K-562 leukemia) | growth (MALME-3M melanoma) | growth (MDA-MB-231 breast) [%] | growth (RXF 393 renal) | growth (SF-268 CNS) [%] | growth (SF-295 CNS) | growth (SF-539 CNS) [%] | growth (UACC-257 melanoma) [%] | growth (M14 melanoma) [%]
1 | CN1CCN(c2ccc(-c3ccc4ncc(C#N)c(Nc5ccc(F)c(Cl)c5)c4c3)cn2)CC1 | 79% | 84.2 | 16.8% | 68.7 | 26.9% | 57.9% | 39.1% | 51.3 | 52.9 | 57.1% | 27.5% | 17.3% | 27.9% | 77.2 | 27.3% | 47.7 | 71.5% | 60.2 | 34 | 30.5
2 | COc1cc2cc(Oc3ccc(NC(=O)Nc4ccc(Cl)c(C(F)(F)F)c4)cc3)c(C)nc2cc1OCCN1CCOCC1 | 10.5% | 34.9 | 61.1% | 27.6 | 8.67% (active) | 20.5% | 20.7% | 12.7 | 29.2 | -28.3% (active) | 25.2% | 9.9% (active) | 37.7% | 38.4 | 43.7% | 32.2 | 0.751% (active) | 41.7 | 14.1 | 19.2
3 | NC(=O)Nc1ccc2ncnc(Nc3ccc(Cl)cc3)c2c1 | 100% | 99.8 | 18% | 86.2 | 87.9% | 74.2% | 66.2% | 72.5 | 85.9 | 101% | 52% | 71.4% | 117% | 89.3 | 93.7% | 79.7 | 90.7% | 95.7 | 100 | 107
4 | Cc1ccc(-c2nc(N3CCN(C(=O)c4ccc(OC(F)(F)F)cc4)CC3)c3ccccc3n2)cc1 | 94.9% | 83.6 | 93% | 99.3 | 92.8% | 103% | 82% | 71.6 | 81.7 | 91.1% | 90.8% | 70% | 104% | 84.3 | 88.5% | 71.9 | 93.9% | 98.2 | 99.3 | 94.9
5 | Cc1cccc2c1S/C(=C/c1ccc([N+](=O)[O-])cc1)C2=O | 91.3% | 86.6 | 96.3% | 92.5 | 106% | 105% | 93.1% | 106 | 106 | 114% | 106% | 42.2% | 99.4% | 103 | 140% | 103 | 89.8% | 101 | 108 | 98.2
6 | COc1nc2ccccc2cc1-c1nc2c(cnn2-c2ccccc2)c(=O)[nH]1 | 46.2% | 73.3 | 82.1% | 44.2 | 24.4% | 64.6% | 21.6% | 50.2 | 61.9 | 32.6% | 61% | 16.7% | 75.6% | 58.3 | 67.1% | 53.6 | 43.8% | 28.9 | 55.5 | 23.9
7 | OC(COc1ccccc1)CN1CCN(c2ccc(Cl)cc2)CC1 (stereo not given) | 95% | 95.3 | 115% | 123 | 105% | 80.5% | 98.3% | 87.1 | 102 | 99.3% | 110% | 73.8% | 128% | 94 | 113% | 99.4 | 111% | 116 | 87.7 | 101
8 | S=c1nc(-c2ccccc2)oc(=NC2CCCCC2)n1C1CCCCC1 | 61.1% | 105 | 28.3% | 62.8 | 10.7% | -24.9% (active) | -25.6% (active) | 31.5 | 43 | 58.8% | 13.4% | -42.6% (active) | 94.9% | 81.8 | 81.5% | 34.1 | 2.95% (active) | 65.2 | 95 | 84.8
9 | N#C/C(=C\c1cccc2cnccc12)n1nnc2cccc(F)c21 | 27.7% | 62.6 | 89.9% | 53.2 | 35.5% | -25% (active) | 18.3% | 86.6 | 56.4 | 34.3% | 2.26% (active) | 11.9% | 22.6% | 31.7 | -2.13% (active) | 67.4 | 93.4% | 36.6 | 52.1 | 35.1
10 | Cc1ccc(C(=O)NCCNc2nccc(-c3c(-c4cccc(F)c4)nc4sccn34)n2)cc1 | 70.5% | 36.4 | 64.8% | 86.1 | 34.8% | 74.8% | 72.2% | 31.2 | 60.8 | 27.6% | 62.9% | 48.7% | 47.3% | 72.5 | 39.9% | 60 | 62.5% | 90.1 | 75.1 | 44
11 | NC1=NC(c2cccc(Br)c2)c2sc3ccc(Cl)cc3c2N1 (stereo not given) | 86.3% | 78.4 | 89.6% | 91.5 | 98.6% | 96.7% | 87.8% | 98 | 94.8 | 100% | 111% | 86.6% | 95.6% | 88.4 | 110% | 94 | 103% | 108 | 98.8 | 98.4
12 | c1ccc2c(c1)Nc1ccncc1S2 | 99.5% | 84 | 114% | 98.2 | 100% | 97.9% | 92.5% | 100 | 109 | 130% | 118% | 112% | 111% | 87.8 | 4.28% (active) | 99.3 | 101% | 84.4 | 108 | 95.1
13 | O=C(Nc1nc2ccc(F)cc2s1)c1cccnc1Nc1ccc(Cl)cc1Cl | 7.18% (active) | 52.6 | 3.83% (active) | 63.5 | 5.22% (active) | -6.79% (active) | 31.8% | 17 | 45.8 | 2.35% (active) | 30% | 4.08% (active) | -15.9% (active) | 34.5 | 44.4% | 28.9 | 4.3% (active) | 43.1 | 28.1 | 37
